Experimental data: PubChem BioAssay (NCATS)
“And” between values parts separate entries of the source, which are not always exact repeats. Equal values may be shown once. Records with an inconclusive call do not appear. Where a call stands in place of a potency, no number is given. The source made the active and inactive calls. Unless noted, calls follow the shape of the full dose curve.

What was measured:
[1] = molecular target: Bile acid receptor (Homo sapiens) (UniProt Q96RI1); test: qHTS assay for small molecule antagonists of farnesoid X receptor signaling (AID 588526); also: potency is read from the fitted curve at half-maximal effect
Summary of the method: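 Beta-lactamase reporter antagonist mode: HEK293T FXR-UAS-bla cells, titrated compound, CDCA stimulation, 16 h 37 C, CCF4 dye 2 h RT. Data normalized to CDCA 50 uM and DMSO; Hill-fit IC50.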

[2] = molecular target: Bile acid receptor (Homo sapiens) (UniProt Q96RI1); test: qHTS assay for small molecule agonists of farnesoid X receptor signaling (AID 588527); conditions: HEK293T FXR-UAS-bla, beta-lactamase ratio, 16 h; activation: stronger effect = higher value; also: series mostly up to about 77 µM
Summary of the method: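 Read-out: beta-lactamase reporter fluorescence with CCF4 substrate in GeneBLAzer FXR-UAS-bla HEK293T cells, after 16 h compound exposure at 37 C. Response scaled between DMSO basal (0%) and chenodeoxycholic acid at 100 uM (100%).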

[3] = molecular target: Peroxisome proliferator-activated receptor gamma (Homo sapiens) (UniProt P37231); test: qHTS assay for small molecule antagonists of peroxisome proliferator-activated receptor gamma signaling (AID 588537; active = well fitted inhibition curve with a large enough effect in the signal ratio, with a control signal flat, not every such curve was filed as active; the % refers to the signal ratio;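 also: reporter cells co-stimulated with 50 nM rosiglitazone agonist during compound treatment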)
Summary of the method: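 Antagonist-mode β-lactamase reporter screen run as a titration series. HEK293 PPARγ-UAS-bla cells are stimulated with rosiglitazone (50 nM final) for 16 h, then CCF4 is read at 460/530 nm. Data are scaled between DMSO and rosiglitazone and fitted to the Hill equation.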

[4] = qHTS assay for small molecule agonists of retinoid X receptor alpha signaling (AID 588544); conditions: HEK293T RXRa-UAS-bla, beta-lactamase reporter, 18 h; 530 nm emission
[5] = qHTS assay for small molecule agonists of the antioxidant response element (ARE) signaling pathway (AID 651741; active = well fitted activation curve with a large enough effect in the signal ratio; the % refers to the signal ratio; also: potency is read from the fitted curve at half-maximal effect)
Summary of the method: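 Beta-lactamase reporter under ARE control in HepG2 cells, 2,000 per well, was induced by 16 h compound treatment at 37 C. Read-out was fluorescence from LiveBLAzer B/G FRET substrate after 2 h at room temperature.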

[6] = qHTS assay for small molecule activators of the human pregnane X receptor (PXR) signaling pathway (AID 720659; call rule not given here)
[7] = molecular target: Glucocorticoid receptor (Homo sapiens) (UniProt P04150); test: qHTS assay for small molecule antagonists of glucocorticoid receptor signaling (AID 588533; active = well fitted inhibition curve with a large enough effect in the signal ratio, with a control signal flat, not every such curve was filed as active; the % refers to the signal ratio;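 also: cells stimulated with 2 nM dexamethasone as agonist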; also: potency is read from the fitted curve at half-maximal effect)
Summary of the method: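 Antagonist-mode qHTS: compound titrations added to GRE-bla HeLa cells, then dexamethasone 2 nM final; 18 h, 37 C. CCF4 FRET fluorescence normalized to dexamethasone and DMSO; IC50 from Hill fit.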

[8] = qHTS assay for small molecule antagonists of peroxisome proliferator-activated receptor delta signaling (AID 588535; active = well fitted inhibition curve with a large enough effect in the signal ratio, with a control signal flat, not every such curve was filed as active; the % refers to the signal ratio;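 as to max response: cells co-treated with a PPAR-delta agonist as stimulator during compound exposure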); conditions: HEK293T PPARd-UAS-bla, beta-lactamase FRET ratio, 18 h; 460 nm channel
Summary of the method: (§1)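 Titrations were run on PPAR-delta-UAS-bla HEK293T cells in charcoal/dextran-stripped serum, incubated 18 h at 37 C. CCF4 fluorescence (460/530 nm) after 2 h RT; Hill equation yields IC50 and maximal response.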

[9] = molecular target: Peroxisome proliferator-activated receptor delta (Homo sapiens) (UniProt Q03181); test: as above
Summary of the method: as §1

[10] = molecular target: Thyroid hormone receptor beta (Homo sapiens) (UniProt P10828); test: qHTS assay for small molecule antagonists of thyroid hormone receptor beta signaling (AID 588547; active = well fitted inhibition curve with a large enough effect in the signal ratio, with a control signal flat, not every such curve was filed as active; the % refers to the signal ratio;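 also: cells stimulated with 0.4 nM T3 agonist during compound exposure; series mostly up to about 77 µM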); conditions: TR-UAS-bla HEK293, beta-lactamase ratio, antagonist mode, 18 h
Summary of the method: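 Inhibition of T3-driven (0.4nM final) beta-lactamase reporter activity was measured over 0.59 nM to 92 uM compound after 18 h at 37 C. The cells were GripTite HEK293 TR-UAS-bla in charcoal/dextran-stripped serum, with CCF4 ratio read-out and IC50 from Hill fits.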

[11] = molecular target: Cytochrome P450 3A4 (Homo sapiens) (UniProt P08684); test: qHTS Assay for Activators of Cytochrome P450 3A4 (AID 885; active = well fitted curve in the direction sought with a large enough effect; an effect the other way counts as inactive or inconclusive; also: nearly all actives have a fitted effect of over 65% in size)
Summary of the method: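 Activators are scored by enhanced luminescence from CYP3A4 conversion of luciferin-PPXE (25uM, equal to KM) to luciferin, after 60 min at RT with an NADPH-regenerating system.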

[12] = Cell Viability - LYMP2-001 (AID 921; active = well fitted curve in the direction sought with a large enough effect; an effect the other way counts as inactive or inconclusive; also: potency is read from the fitted curve at half-maximal effect; nearly all actives have a fitted effect of over 70% in size)
Summary of the method: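 CellTiter-Glo luminescence (intracellular ATP) after 24 hr compound exposure at 37 C, 2500 lymphoblastoid cells/well in complete medium. AC50 fitted with standard Hill equation; tetraoctylammonium bromide positive control.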

[13] = MultiTox-Fluor Cytotoxicity Assay - LYMP1-002 - Dead Cells (AID 960; active = well fitted curve in the direction sought with a large enough effect; an effect the other way counts as inactive or inconclusive; also: potency is read from the fitted curve at half-maximal effect; nearly all actives have a fitted effect of over 60% in size)
Summary of the method: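 Dead-cell fluorescence (Ex/Em 485/520) after 16 h compound exposure at 37 C of LYMP1-002 lymphoblastoid cells in complete medium; AC50 by Hill equation, with data scaled between DMSO and 15 uM tetraoctylammonium bromide.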

[14] = MultiTox-Fluor Cytotoxicity Assay - LYMP1-003 - Dead Cells (AID 961; active = well fitted curve in the direction sought with a large enough effect; an effect the other way counts as inactive or inconclusive; also: potency is read from the fitted curve at half-maximal effect; nearly all actives have a fitted effect of over 70% in size)
Summary of the method: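 LYMP1-003 lymphoblastoid, 2500 cells/well, 5 hr settle then 16 hr cpd at 37 C; MultiTox-Fluor reagent 60 min RT; Ex/Em 485/520 dead-cell signal; norm. DMSO = 0%, 15 uM tetraoctylammonium bromide = 100%; Hill AC50.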

[15] = Cell Viability - LYMP2-003 (AID 965; active = well fitted curve in the direction sought with a large enough effect; an effect the other way counts as inactive or inconclusive;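 also: potency is read from the fitted curve at half-maximal effect; cells exposed to compounds for 24 h before reading; nearly all actives have a fitted effect of over 50% in size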)
Summary of the method: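 CellTiter-Glo luminescence (cellular ATP) after 24 h compound exposure at 37 C in complete medium; 2500 cells/well, 5 h settling beforehand. Concentration-response fitted to standard Hill equation for AC50. Tetraoctylammonium bromide served as positive control.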

[16] = Cell Viability - LYMP2-011 (AID 969; active = well fitted curve in the direction sought with a large enough effect; an effect the other way counts as inactive or inconclusive; also: potency is read from the fitted curve at half-maximal effect; nearly all actives have a fitted effect of over 60% in size)
Summary of the method: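 Cytotoxicity qHTS with ATP content as read-out: lymphoblastoid cells (2500/well) exposed to compound for 24 h at 37 C, then luciferase luminescence measured. Concentration-response data fitted with the standard Hill equation to give AC50.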

[17] = Cell Viability - LYMP2-013 (AID 970; active = well fitted curve in the direction sought with a large enough effect; an effect the other way counts as inactive or inconclusive; also: potency is read from the fitted curve at half-maximal effect; nearly all actives have a fitted effect of over 55% in size)
Summary of the method: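 qHTS cytotoxicity: ATP-dependent luminescence (CellTiter-Glo, 30 min room temperature) read after 24 h compound exposure at 37 C of 2500 LYMP2-013 lymphoblastoid cells per well. Concentration-response fitted with Hill equation to give AC50.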

Chain of Peroxisome proliferator-activated receptor delta (Homo sapiens) (Q03181 whole entry, looked up): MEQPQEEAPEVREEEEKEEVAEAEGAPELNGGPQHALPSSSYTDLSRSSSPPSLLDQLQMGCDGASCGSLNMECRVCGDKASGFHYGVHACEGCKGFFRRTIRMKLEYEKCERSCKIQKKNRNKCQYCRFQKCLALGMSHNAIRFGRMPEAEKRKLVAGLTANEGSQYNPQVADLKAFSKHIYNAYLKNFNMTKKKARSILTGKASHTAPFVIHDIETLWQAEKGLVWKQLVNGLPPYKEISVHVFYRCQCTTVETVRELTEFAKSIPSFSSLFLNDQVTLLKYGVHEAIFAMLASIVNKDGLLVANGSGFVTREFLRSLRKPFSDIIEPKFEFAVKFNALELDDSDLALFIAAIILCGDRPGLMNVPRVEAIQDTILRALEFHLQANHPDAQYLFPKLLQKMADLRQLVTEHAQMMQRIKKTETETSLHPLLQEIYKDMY
Chain of Thyroid hormone receptor beta (Homo sapiens) (P10828 whole entry, looked up): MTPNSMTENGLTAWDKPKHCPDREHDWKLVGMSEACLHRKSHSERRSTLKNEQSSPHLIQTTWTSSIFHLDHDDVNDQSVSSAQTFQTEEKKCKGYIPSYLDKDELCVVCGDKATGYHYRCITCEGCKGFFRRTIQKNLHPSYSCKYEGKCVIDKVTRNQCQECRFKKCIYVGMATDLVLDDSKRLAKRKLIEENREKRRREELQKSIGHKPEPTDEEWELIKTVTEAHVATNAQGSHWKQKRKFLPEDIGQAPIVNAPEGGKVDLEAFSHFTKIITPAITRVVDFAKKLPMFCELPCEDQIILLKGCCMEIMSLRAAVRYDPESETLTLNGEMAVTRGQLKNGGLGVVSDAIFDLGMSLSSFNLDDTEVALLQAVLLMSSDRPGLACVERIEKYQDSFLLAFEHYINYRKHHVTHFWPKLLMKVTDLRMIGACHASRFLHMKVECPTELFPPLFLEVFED
Chain of Peroxisome proliferator-activated receptor gamma (Homo sapiens) (P37231 whole entry, looked up): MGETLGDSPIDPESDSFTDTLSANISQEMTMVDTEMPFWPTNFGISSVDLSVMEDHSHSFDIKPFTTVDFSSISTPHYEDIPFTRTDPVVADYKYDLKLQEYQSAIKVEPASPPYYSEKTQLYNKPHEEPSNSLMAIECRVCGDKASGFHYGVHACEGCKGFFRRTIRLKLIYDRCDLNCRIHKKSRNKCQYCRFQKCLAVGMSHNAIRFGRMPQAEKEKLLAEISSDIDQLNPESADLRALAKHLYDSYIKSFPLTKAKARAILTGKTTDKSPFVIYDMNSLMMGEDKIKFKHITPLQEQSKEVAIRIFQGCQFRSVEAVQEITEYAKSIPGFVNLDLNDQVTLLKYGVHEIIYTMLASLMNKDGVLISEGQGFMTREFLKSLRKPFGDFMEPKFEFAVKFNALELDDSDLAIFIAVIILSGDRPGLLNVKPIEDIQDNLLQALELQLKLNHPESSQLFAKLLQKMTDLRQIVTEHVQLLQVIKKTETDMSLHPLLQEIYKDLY
Chain of Glucocorticoid receptor (Homo sapiens) (P04150 whole entry, looked up): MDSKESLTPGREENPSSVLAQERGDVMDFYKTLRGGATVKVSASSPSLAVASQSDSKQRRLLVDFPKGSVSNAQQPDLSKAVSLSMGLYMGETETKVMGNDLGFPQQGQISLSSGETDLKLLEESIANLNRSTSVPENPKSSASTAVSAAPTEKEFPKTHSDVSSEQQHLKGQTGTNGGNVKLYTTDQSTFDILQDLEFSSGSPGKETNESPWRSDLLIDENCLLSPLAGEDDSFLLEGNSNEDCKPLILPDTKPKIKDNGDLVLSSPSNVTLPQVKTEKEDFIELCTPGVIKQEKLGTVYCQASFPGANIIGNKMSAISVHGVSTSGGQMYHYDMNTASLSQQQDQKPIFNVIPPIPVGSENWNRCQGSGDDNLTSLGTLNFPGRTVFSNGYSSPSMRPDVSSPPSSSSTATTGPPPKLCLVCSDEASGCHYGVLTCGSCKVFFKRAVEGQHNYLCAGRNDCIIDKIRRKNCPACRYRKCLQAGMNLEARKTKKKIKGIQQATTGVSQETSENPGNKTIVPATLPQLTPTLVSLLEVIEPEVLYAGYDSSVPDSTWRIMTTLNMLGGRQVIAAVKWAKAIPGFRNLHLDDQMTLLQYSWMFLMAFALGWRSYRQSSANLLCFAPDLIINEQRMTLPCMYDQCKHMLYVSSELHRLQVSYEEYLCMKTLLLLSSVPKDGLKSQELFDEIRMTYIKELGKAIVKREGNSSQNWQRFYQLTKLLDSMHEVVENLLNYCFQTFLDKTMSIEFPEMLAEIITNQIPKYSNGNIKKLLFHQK
Chain of Bile acid receptor (Homo sapiens) (Q96RI1 whole entry, looked up): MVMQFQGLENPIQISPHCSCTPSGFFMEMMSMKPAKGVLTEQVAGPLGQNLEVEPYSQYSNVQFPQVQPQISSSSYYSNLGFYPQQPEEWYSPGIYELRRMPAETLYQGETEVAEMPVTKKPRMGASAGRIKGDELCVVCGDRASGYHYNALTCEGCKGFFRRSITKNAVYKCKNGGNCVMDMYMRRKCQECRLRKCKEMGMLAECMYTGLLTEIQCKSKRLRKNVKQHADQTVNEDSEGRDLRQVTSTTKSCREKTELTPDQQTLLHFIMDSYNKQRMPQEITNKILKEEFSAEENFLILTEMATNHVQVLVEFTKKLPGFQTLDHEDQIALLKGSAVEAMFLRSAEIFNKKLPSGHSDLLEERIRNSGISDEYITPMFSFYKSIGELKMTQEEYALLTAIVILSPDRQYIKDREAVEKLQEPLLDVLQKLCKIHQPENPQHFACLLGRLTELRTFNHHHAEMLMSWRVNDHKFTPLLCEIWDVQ
Chain of Cytochrome P450 3A4 (Homo sapiens) (P08684 whole entry, looked up): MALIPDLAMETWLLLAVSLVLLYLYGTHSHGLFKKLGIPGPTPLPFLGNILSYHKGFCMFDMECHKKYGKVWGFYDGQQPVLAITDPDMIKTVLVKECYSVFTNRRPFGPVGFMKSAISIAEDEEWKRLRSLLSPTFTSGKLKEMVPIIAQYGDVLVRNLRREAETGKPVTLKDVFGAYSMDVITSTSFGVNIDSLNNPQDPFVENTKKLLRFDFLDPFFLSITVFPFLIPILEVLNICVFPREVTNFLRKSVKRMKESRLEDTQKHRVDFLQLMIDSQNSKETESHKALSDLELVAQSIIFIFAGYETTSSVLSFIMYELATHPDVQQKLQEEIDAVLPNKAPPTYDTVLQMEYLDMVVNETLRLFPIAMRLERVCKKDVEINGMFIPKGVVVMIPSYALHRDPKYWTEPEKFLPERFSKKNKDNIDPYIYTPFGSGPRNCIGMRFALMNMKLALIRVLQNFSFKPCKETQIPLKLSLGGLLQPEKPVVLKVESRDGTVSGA

SMILES: CCC[CH2][Sn]([CH2]CCC)([O]C(C)=O)[O]C(C)=O
- Potency [1]: 12.6 µM (active)
- activation [2]: -0.854% (inactive)
- Potency [3]: inactive
- max response [4]: 5.61%
- Potency [5]: 30.6 µM (active)
- outcome [6]: inactive

SMILES: COC(=O)NS(=O)(=O)c1ccc(N)cc1
- Potency [7]: inactive
- max response [8]: -5.88%
- Potency [9]: inactive
- Potency [3]: inactive
- max response [4]: -13.8% and -12.5%
- activity change % (negative = inhibition) [10]: -3.22% (inactive) and 3.54% (inactive)
- outcome [6]: inactive

SMILES: O=Nc1ccc(Nc2ccccc2)cc1
- Potency [11]: inactive
- Potency [12]: 2.51 µM (active)
- Potency [13]: 3.98 µM (active)
- Potency [14]: 5.01 µM (active)
- Potency [15]: 7.94 µM (active)
- Potency [16]: 7.94 µM (active)
- Potency [17]: 10 µM (active)
- activation [2]: 15.6% (inactive)
- Potency [3]: inactive
- Potency [5]: 54.5 µM (active)

SMILES: CC(Oc1cc(Cl)c(Cl)cc1Cl)C(=O)O (configuration not stated)
- Potency [1]: inactive
- activation [2]: -3.32% (inactive)
- Potency [7]: inactive
- max response [8]: 52.3%
- Potency [9]: inactive
- Potency [3]: inactive
- max response [4]: -8.77%
- outcome [6]: inactive

SMILES: CCOP(OCC)OCC
- Potency [1]: inactive
- activation [2]: -1.35% (inactive)
- Potency [3]: inactive
- max response [4]: -0.591%
- activity change % (negative = inhibition) [10]: 9.21% (inactive)
- outcome [6]: inactive

SMILES: COP(=S)(OC)Oc1nc(Cl)c(Cl)cc1Cl
- Potency [1]: inactive
- activation [2]: 0.351% (inactive)
- Potency [7]: inactive
- Potency [5]: 27.3 µM (active)
- outcome [6]: inactive

SMILES: CCOc1ccc(C(C)(C)COCc2cccc(Oc3ccccc3)c2)cc1
- Potency [1]: inactive
- activation [2]: 4.53% (inactive)
- Potency [7]: inactive
- max response [8]: -0.606%
- Potency [9]: inactive
- Potency [3]: inactive
- activity change % (negative = inhibition) [10]: 2.33% (inactive)
- Potency [5]: inactive

SMILES: COCC(=O)N(c1c(C)cccc1C)[C@H](C)C(=O)OC
- Potency [1]: inactive
- activation [2]: 0.109% (inactive)
- Potency [3]: inactive

SMILES: O=c1[nH]c2ccccc2c(=O)o1
- Potency [1]: inactive
- activation [2]: 0.0754% (inactive)
- Potency [7]: inactive
- max response [8]: 29.4%
- Potency [9]: inactive
- max response [4]: -6.9%
- activity change % (negative = inhibition) [10]: -10.7% (inactive)
- Potency [5]: inactive
- outcome [6]: inactive

SMILES: COC(=O)c1ccccc1CS(=O)(=O)NC(=O)Nc1nc(OC)cc(OC)n1
- Potency [1]: inactive
- activation [2]: -0.439% (inactive)
- max response [8]: -1.25%
- Potency [9]: inactive
- Potency [3]: inactive
- max response [4]: -9.59%
- activity change % (negative = inhibition) [10]: 15.6% (inactive)
- Potency [5]: inactive
- outcome [6]: inactive

SMILES: Oc1ccc(C2(c3ccc(O)cc3)c3ccccc3-c3ccccc32)cc1
- Potency [1]: 28.2 µM (active)
- Potency [7]: 44.7 µM (active)

SMILES: O=P(O)(O)CCCl
- Potency [1]: inactive
- activation [2]: 4.97% (inactive) and -5.97% (inactive)
- max response [8]: -15.9%
- Potency [9]: inactive
- Potency [3]: inactive
- Potency [5]: inactive
- outcome [6]: inactive

SMILES: COP(=S)(OC)Oc1ccc([N+](=O)[O-])c(C)c1
- Potency [1]: inactive
- activation [2]: 2.17% (inactive)
- Potency [7]: inactive
- Potency [3]: inactive
- max response [4]: -4.53%
- activity change % (negative = inhibition) [10]: 7.88% (inactive)

SMILES: Clc1ccc(C(Cl)(Cl)Cl)cc1
- Potency [1]: inactive
- activation [2]: -1.93% (inactive)
- Potency [7]: inactive
- activity change % (negative = inhibition) [10]: -0.364% (inactive)
- outcome [6]: inactive

SMILES: CC(C)(c1ccccc1)c1cc(-n2nc3ccccc3n2)c(O)c(C(C)(C)c2ccccc2)c1
- Potency [7]: inactive
- max response [8]: 10.7%
- Potency [9]: inactive
- Potency [3]: inactive
- max response [4]: -5.71%
- Potency [5]: 61.1 µM (active)
- outcome [6]: inactive

SMILES: CCCCC(CC)CO[N+](=O)[O-] (configuration not stated)
- Potency [7]: inactive
- max response [8]: -28%
- Potency [9]: inactive
- Potency [3]: inactive
- max response [4]: -0.882%
- activity change % (negative = inhibition) [10]: -3.31% (inactive)
- outcome [6]: inactive

SMILES: Cc1c(COC(=O)C2C(/C=C(\Cl)C(F)(F)F)C2(C)C)cccc1-c1ccccc1 (configuration not stated)
- Potency [1]: inactive
- activation [2]: 2.08% (inactive)
- max response [8]: 11.3%
- Potency [9]: inactive

SMILES: Clc1ccc([C@]2(Cn3cncn3)C[C@@H](Br)CO2)c(Cl)c1
- Potency [1]: inactive
- activation [2]: -2.66% (inactive) and -2.04% (inactive)
- Potency [7]: inactive
- activity change % (negative = inhibition) [10]: -4.77% (inactive) and -5.66% (inactive)

SMILES: CC1CCCCC1NC(=O)Nc1ccccc1 (configuration not stated)
- Potency [1]: inactive
- activation [2]: 2% (inactive)
- Potency [7]: inactive
- max response [8]: 3.43%
- Potency [9]: inactive
- Potency [3]: inactive
- Potency [5]: 34.4 µM (active)

SMILES: CCN(CC)C(=O)C(C)Oc1cccc2ccccc12 (configuration not stated)
- Potency [1]: inactive
- activation [2]: -1.49% (inactive)
- activity change % (negative = inhibition) [10]: -8.01% (inactive)
- Potency [5]: inactive

SMILES: CN(C)P(=O)(N(C)C)N(C)C
- Potency [1]: inactive
- activation [2]: 3.22% (inactive)
- max response [8]: -0.709%
- Potency [9]: inactive
- Potency [3]: inactive
- max response [4]: -16.8%
- activity change % (negative = inhibition) [10]: -0.373% (inactive)
- Potency [5]: inactive
- outcome [6]: inactive

SMILES: COP(=O)(OC)Oc1ccc([N+](=O)[O-])cc1
- activation [2]: 5.22% (inactive)
- Potency [5]: inactive
- outcome [6]: inactive

SMILES: C=CCC1=C(C)[C@@H](OC(=O)[C@@H]2[C@@H](C=C(C)C)C2(C)C)CC1=O
- Potency [1]: inactive
- activation [2]: 1.33% (inactive)
- Potency [7]: inactive
- max response [4]: 6.67%
- Potency [5]: 61.1 µM (active)

SMILES: Cc1c(F)c(F)c(COC(=O)C2C(/C=C(\Cl)C(F)(F)F)C2(C)C)c(F)c1F (configuration not stated)
- Potency [1]: inactive
- activation [2]: 0.0589% (inactive)
- max response [8]: -17%
- Potency [9]: inactive
- Potency [3]: inactive
- max response [4]: -0.493%
- activity change % (negative = inhibition) [10]: 16.3% (inactive)

SMILES: CCNc1nc(NC(C)(C)C)nc(SC)n1
- Potency [1]: inactive
- activation [2]: 4.27% (inactive)
- Potency [7]: inactive
- max response [8]: 44.7%
- Potency [9]: inactive
- max response [4]: -0.223%
- activity change % (negative = inhibition) [10]: 6.54% (inactive)

SMILES: CN(C)c1nc(=O)n(C2CCCCC2)c(=O)n1C
- Potency [1]: inactive
- activation [2]: -1.35% (inactive)
- max response [8]: 12.4%
- Potency [9]: inactive
- max response [4]: -8.9%
- activity change % (negative = inhibition) [10]: -5.49% (inactive)
- Potency [5]: inactive
- outcome [6]: inactive

SMILES: CCC(C)n1c(=O)[nH]c(C)c(Br)c1=O (configuration not stated)
- Potency [1]: inactive
- activation [2]: 2.99% (inactive)
- Potency [3]: inactive
- outcome [6]: inactive
